Compounds with a hit are over-represented: about 3.7% of the library has one in this group of screens.
tim23-1 inh: growth inhibitors of tim23-1 mutant yeast, primary screen, luminescence, uHTS | S. cerevisiae tim23-1 growth, BacTiter-Glo luminescence, 24 h | 330,000 tested, 1.3% active | inhibition, % at 20 µM | AID 463212, 2010;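 active = growth inhibition of the mutant yeast at or above 50%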;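 note: temperature-sensitive mutant grown at 25 °C; plate controls were DMSO-treated mutant yeast for no effect and medium wells lacking yeast for full effect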
tim10-1 inh: growth inhibitors of tim10-1 mutant yeast, primary screen, luminescence, uHTS; 330,000 tested, 2.2% active; inhibition, % at 20 µM; S. cerevisiae tim10-1 ts strain growth, BacTiter-Glo, 24 h; AID 463190, 2010;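 active = inhibition of at least 40%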;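 note: mutant grown at 25 °C; 0% = DMSO wells with yeast and 100% = wells holding no yeast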
PfHsp90 set2: growth inhibition of PfHsp90-expressing yeast, primary screen, antimalarial PfHsp90 inhibitor project, S. cerevisiae, BacTiter-Glo luminescence, single point, set 2; BacTiter-Glo ATP, 48 h; yeast lacking PDR1 and PDR3 efflux regulators; inhibition, % at 9.4 µM; 310,000 tested, 0.32% active; AID 504621, 2011;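 active = every replicate shows inhibition above about 80%, whatever the replicate mean, limit read from the data; inconclusive = mean inhibition reaches the set limit but some replicate falls short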;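 note: 0% = DMSO neutral controls and 100% = 20 µM radicicol positive controls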
TIM10 inh: growth inhibitors of isogenic TIM10 control yeast, primary screen, counter-screen for tim10-1 yeast inhibitor project, luminescence, uHTS; S. cerevisiae TIM10 strain growth, BacTiter-Glo luminescence, 24 h; inhibition, % at 10 µM; 330,000 tested, 1.4% active;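 active = inhibition of 40% or more at the single tested concentration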;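 note: wild-type TIM10 isogenic control strain grown at permissive 25 °C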
NALP3 yeast inh: NALP3 inflammasome inhibitors in reconstituted yeast, primary screen, luminescence, uHTS | Yeast reconstituted NLRP3/ASC/caspase-1, beta-gal luminescence, 24 h | inhibition, % at 10 µM | 330,000 tested, 0.39% active | AID 2825, 2010;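 active = inhibition of 50% or more; inactive = inhibition below 50%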;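 note: plate controls were induced DMSO wells for no effect and uninduced yeast grown without galactose for full effect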
TIM10 conf: growth inhibitors of wild-type TIM10 yeast, confirmation, counter-screen for tim10-1 synthetic lethality project, single concentration, luminescence, S. cerevisiae | inhibition, % at 10 µM | S. cerevisiae tim10 strain growth, BacTiter-Glo luminescence, 24 h | 4,600 tested, 63% active | shares compounds with TIM10 inh;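 active = inhibition of yeast growth at or above a set limit in either of two replicates at 10 µM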;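 note: this counterscreen used the strain with wild-type TIM10; 0% = yeast with DMSO and 100% = medium wells lacking yeast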
tim23-1 confirm: tim23-1 mutant yeast growth inhibitors, confirmation, luminescence, single concentration; shares compounds with tim23-1 inh; S. cerevisiae tim23-1 growth, BacTiter-Glo luminescence, 24 h; inhibition, % at 20 µM; 4,400 tested, 83% active;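 active = inhibition above about 39% in either of two replicate wells at 20 µM, limit read from the data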;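 note: temperature-sensitive tim23-1 mutant grown at 25 °C; 0% = DMSO wells with yeast and 100% = medium wells without yeast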
* marks the source's active call; other numbers are inactive results.

How did O=C(CSc1nc2ccc(Nc3nc(N4CCCC4)nc(N4CCCC4)n3)cc2s1)NCc1ccco1 do in these assays?
tim23-1 inh: 25.0; tim10-1 inh: 15.7; PfHsp90 set2: -5.4; TIM10 inh: 4.5; NALP3 yeast inh: 15.8

How did O=C(Nc1cccc(Br)c1)c1ccn[nH]1 do in these assays?
tim23-1 inh: 57.1*; tim10-1 inh: 1.0; PfHsp90 set2: 3.5; TIM10 inh: 59.2*; NALP3 yeast inh: 40.4; TIM10 conf: 40.7*; tim23-1 confirm: 59.8*

Results for Cc1cc(NC(=O)C(C)SCC(=O)Nc2cc(Cl)ccc2N2CCN(C)CC2)no1 (stereo not drawn) ?
tim23-1 inh: 15.0; tim10-1 inh: 3.0; TIM10 inh: -3.6; NALP3 yeast inh: 31.5

What do the screens show for `COC(=O)/C(=C(/F)Sc1cc(C)c(O)c(C)c1)C(F)(F)F`?
tim23-1 inh: 53.6*; tim10-1 inh: 32.3; PfHsp90 set2: -29.0; TIM10 inh: 42.4*; NALP3 yeast inh: 18.2; TIM10 conf: 29.9; tim23-1 confirm: 51.9*

Results for O=C(Nc1ccc(NC(=O)c2ccccc2F)cn1)c1ccco1 ?
tim23-1 inh: 38.3; tim10-1 inh: -31.7; PfHsp90 set2: -30.9; TIM10 inh: 13.4; NALP3 yeast inh: 33.3

Results for N#Cc1c(-c2ccc(F)cc2)cc(-c2cccnc2)nc1N ?
tim23-1 inh: -17.0; tim10-1 inh: 15.1; PfHsp90 set2: 3.6; TIM10 inh: -20.6; NALP3 yeast inh: 2.4

How did CC(C)(C)n1cnc2cc(NCc3ccc(Br)cc3)ccc21 do in these assays?
tim23-1 inh: 54.2*; tim10-1 inh: 25.5; PfHsp90 set2: 3.2; TIM10 inh: 52.6*; NALP3 yeast inh: 42.3; TIM10 conf: 37.5*; tim23-1 confirm: 69.2*

Results for CCC/C(=C1/c2ccccc2C(=O)N1c1ccccc1)c1cnc(OC)nc1 ?
tim23-1 inh: 19.6; tim10-1 inh: 7.9; PfHsp90 set2: 4.0; TIM10 inh: -9.5; NALP3 yeast inh: 26.0

What do the screens show for `Cc1ccn2cc(C(=O)Nc3ccc4c(c3)OCCO4)nc2c1`?
tim23-1 inh: 50.3*; tim10-1 inh: 29.4; PfHsp90 set2: -13.0; TIM10 inh: 43.8*; NALP3 yeast inh: 30.3; TIM10 conf: 24.8; tim23-1 confirm: 49.5*

Results for c1ccc2c(c1)ncn2CCC1CCCCC1 ?
tim23-1 inh: 53.4*; tim10-1 inh: 33.6; PfHsp90 set2: -3.1; TIM10 inh: 41.8*; NALP3 yeast inh: 22.1; TIM10 conf: 35.2*; tim23-1 confirm: 18.7

What do the screens show for `COC(=O)c1ccccc1S(=O)(=O)N1Cc2cc([N+](=O)[O-])ccc2Oc2ccccc21`?
tim23-1 inh: 20.2; tim10-1 inh: 18.6; PfHsp90 set2: -21.9; TIM10 inh: 15.3; NALP3 yeast inh: 14.7

What do the screens show for `CN1/C(=C\C(=O)CSc2cccc[n+]2[O-])C(C)(C)c2ccccc21`?
tim23-1 inh: 65.2*; tim10-1 inh: 32.1; PfHsp90 set2: 11.6; TIM10 inh: 41.3*; NALP3 yeast inh: 2.2; TIM10 conf: -5.8; tim23-1 confirm: 78.1*

Results for COc1ccc(C(=O)NN)cc1COc1ccc(Br)cc1 ?
tim23-1 inh: 61.0*; tim10-1 inh: 30.7; PfHsp90 set2: 7.9; TIM10 inh: 46.9*; NALP3 yeast inh: 10.7; TIM10 conf: 40.3*; tim23-1 confirm: 43.2*

What do the screens show for `O=C(NCCS(=O)(=O)N1CCC2(CC1)OCCO2)c1ccccc1`?
tim23-1 inh: 17.6; tim10-1 inh: 4.9; TIM10 inh: 2.9; NALP3 yeast inh: 11.9

Results for CC1(c2ccccc2)ON(c2ccccc2C(F)(F)F)C1=O (stereo not drawn) ?
tim23-1 inh: 62.0*; tim10-1 inh: -32.8; TIM10 inh: 54.1*; NALP3 yeast inh: -3.8; TIM10 conf: 64.6*; tim23-1 confirm: -13.0

Screens (PubChem BioAssay)
